Laboratory results taken from PMC7862700, “An all-to-all approach to the identification of sequence-specific readers for epigenetic DNA modifications on cytosine”.

Legend:
Experiment in all cases: DAPPL (digital affinity profiling via proximity ligation, sequencing); 10 mM Tris-HCl pH 7.5, 50 mM NaCl, 1 mM DTT, 4% glycerol, room temperature, 30 min; GST-TFs on glutathione beads, 16-mer random dsDNA library, 0.1% formaldehyde crosslink after washing; high values mean tight binding
[1] = molecular target: T1, FLI1 (Homo sapiens, UniProt Q01543 1-452); conditions: protein: recombinant; tags: N-terminal GST; dsDNA, one strand shown
T1 sequence: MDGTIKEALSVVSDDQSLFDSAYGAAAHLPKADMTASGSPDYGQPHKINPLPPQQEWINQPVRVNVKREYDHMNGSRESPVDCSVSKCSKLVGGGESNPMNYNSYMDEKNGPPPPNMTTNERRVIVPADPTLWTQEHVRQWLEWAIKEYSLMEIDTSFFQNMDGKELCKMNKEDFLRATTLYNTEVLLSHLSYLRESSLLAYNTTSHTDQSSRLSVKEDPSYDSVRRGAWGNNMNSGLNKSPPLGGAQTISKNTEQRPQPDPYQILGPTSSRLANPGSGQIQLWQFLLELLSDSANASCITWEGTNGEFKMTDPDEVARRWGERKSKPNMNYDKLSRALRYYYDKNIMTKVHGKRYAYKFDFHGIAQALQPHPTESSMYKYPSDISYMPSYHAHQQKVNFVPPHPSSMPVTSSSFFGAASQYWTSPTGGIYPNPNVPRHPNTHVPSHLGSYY
Procedure, shortened: (§1)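 Human transcription factors were made in yeast as GST fusions, captured on glutathione beads and barcoded with DNA. With a tag-only sample included, the pool was incubated with 200 nmole of a random double-stranded 16-mer DNA library in Tris/NaCl/DTT/glycerol buffer at room temperature for 30 min, then crosslinked with 0.1% formaldehyde after washing, ligated by proximity, amplified and sequenced. For binding signal, each hexamer's read frequency for a factor is divided by its frequency for the tag-only sample.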

[2] = molecular target: T2, ELK1 (Homo sapiens, UniProt P19419 1-428); conditions: protein: recombinant; tags: N-terminal GST; dsDNA, one strand shown
T2 sequence: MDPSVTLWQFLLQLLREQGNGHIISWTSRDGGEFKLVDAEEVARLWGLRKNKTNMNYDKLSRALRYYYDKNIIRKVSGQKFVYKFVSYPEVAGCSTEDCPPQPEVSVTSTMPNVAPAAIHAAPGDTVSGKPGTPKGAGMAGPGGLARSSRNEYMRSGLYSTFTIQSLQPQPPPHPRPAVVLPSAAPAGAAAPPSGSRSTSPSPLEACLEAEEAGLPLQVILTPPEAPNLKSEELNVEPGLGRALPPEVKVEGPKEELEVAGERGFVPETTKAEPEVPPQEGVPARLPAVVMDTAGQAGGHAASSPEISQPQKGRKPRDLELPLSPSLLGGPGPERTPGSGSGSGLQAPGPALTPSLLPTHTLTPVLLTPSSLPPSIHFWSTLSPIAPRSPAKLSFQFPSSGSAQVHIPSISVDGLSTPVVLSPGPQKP
Procedure, shortened: as §1

[3] = molecular target: T3, GABPA (Homo sapiens, UniProt Q06546 1-454); conditions: protein: recombinant; tags: N-terminal GST; dsDNA, one strand shown
T3 sequence: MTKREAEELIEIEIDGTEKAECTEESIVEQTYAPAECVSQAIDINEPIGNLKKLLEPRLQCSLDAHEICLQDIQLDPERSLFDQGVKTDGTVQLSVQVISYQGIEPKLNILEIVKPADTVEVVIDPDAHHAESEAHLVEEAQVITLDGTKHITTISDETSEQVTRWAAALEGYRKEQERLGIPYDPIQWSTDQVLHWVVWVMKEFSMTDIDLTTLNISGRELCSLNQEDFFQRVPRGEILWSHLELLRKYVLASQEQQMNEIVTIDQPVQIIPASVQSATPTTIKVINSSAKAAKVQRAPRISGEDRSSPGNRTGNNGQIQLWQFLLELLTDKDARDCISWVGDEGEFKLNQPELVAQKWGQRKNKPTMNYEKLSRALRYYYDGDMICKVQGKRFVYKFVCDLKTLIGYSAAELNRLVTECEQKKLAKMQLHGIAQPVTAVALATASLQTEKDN
Procedure, shortened: as §1

[4] = molecular target: T4, ERG (Homo sapiens, UniProt P11308 1-479); conditions: protein: recombinant; tags: N-terminal GST; dsDNA, one strand shown
T4 sequence: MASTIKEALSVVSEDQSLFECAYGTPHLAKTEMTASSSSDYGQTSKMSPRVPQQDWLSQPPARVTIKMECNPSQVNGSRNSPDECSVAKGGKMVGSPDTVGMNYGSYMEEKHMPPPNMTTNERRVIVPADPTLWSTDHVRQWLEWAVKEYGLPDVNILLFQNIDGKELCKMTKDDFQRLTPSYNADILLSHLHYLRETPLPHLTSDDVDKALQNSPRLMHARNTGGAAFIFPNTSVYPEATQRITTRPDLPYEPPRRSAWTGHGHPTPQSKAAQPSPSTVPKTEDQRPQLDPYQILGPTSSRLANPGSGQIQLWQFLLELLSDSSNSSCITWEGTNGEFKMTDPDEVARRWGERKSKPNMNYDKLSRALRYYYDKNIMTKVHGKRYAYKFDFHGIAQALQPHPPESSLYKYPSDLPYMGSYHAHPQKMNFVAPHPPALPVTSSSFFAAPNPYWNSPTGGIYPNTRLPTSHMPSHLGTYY
Procedure, shortened: as §1

[5] = molecular target: ELF1 (Homo sapiens, UniProt P32519 1-619); conditions: protein: recombinant; tags: N-terminal GST; dsDNA, one strand shown
Chain of ELF1 (P32519 whole entry): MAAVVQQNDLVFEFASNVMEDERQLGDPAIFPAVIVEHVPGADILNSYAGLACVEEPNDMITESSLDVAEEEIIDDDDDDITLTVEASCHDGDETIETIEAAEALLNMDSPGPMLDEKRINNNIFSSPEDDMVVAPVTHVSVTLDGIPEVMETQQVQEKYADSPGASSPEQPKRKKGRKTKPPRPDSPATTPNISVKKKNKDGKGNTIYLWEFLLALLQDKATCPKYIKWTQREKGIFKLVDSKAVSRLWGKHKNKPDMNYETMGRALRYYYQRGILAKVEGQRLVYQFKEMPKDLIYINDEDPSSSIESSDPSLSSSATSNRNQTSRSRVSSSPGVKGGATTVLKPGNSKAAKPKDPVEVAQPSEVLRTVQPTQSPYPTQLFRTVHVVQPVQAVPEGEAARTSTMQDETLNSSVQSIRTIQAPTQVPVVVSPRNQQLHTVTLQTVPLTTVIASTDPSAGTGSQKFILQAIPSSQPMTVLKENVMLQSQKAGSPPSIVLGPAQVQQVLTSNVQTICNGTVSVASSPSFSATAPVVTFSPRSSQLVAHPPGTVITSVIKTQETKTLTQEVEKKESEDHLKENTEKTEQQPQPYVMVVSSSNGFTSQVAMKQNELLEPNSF
Procedure, shortened: as §1

[6] = molecular target: T5, EHF (Homo sapiens, UniProt Q9NZC4 1-300); conditions: protein: recombinant; tags: N-terminal GST; dsDNA, one strand shown
T5 sequence: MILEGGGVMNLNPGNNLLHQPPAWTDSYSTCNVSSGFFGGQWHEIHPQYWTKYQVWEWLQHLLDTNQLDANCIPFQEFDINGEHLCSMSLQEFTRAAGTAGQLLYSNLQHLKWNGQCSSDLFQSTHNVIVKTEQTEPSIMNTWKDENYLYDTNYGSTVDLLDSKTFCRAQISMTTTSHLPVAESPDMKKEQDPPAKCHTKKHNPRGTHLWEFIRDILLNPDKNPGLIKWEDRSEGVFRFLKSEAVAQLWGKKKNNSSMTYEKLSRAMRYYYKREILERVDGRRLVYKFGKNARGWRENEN
Procedure, shortened: as §1

[7] = molecular target: SPI1 (Homo sapiens, UniProt P17947 1-270); conditions: protein: recombinant; tags: N-terminal GST; dsDNA, one strand shown
Procedure, shortened: as §1

[8] = molecular target: SPIB (Homo sapiens, UniProt Q01892 1-262); conditions: protein: recombinant; tags: N-terminal GST; dsDNA, one strand shown
Chain of SPIB (Q01892 whole entry): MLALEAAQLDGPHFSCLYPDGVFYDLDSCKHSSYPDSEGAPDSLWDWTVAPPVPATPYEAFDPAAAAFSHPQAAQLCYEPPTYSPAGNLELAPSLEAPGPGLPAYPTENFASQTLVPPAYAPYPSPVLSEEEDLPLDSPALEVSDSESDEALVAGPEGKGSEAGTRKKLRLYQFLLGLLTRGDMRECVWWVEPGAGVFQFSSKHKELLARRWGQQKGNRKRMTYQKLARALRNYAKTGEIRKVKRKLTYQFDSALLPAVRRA
Procedure, shortened: as §1

[9] = molecular target: T6, ELK3 (Homo sapiens, UniProt P41970 1-407); conditions: protein: recombinant; tags: N-terminal GST; dsDNA, one strand shown
T6 sequence: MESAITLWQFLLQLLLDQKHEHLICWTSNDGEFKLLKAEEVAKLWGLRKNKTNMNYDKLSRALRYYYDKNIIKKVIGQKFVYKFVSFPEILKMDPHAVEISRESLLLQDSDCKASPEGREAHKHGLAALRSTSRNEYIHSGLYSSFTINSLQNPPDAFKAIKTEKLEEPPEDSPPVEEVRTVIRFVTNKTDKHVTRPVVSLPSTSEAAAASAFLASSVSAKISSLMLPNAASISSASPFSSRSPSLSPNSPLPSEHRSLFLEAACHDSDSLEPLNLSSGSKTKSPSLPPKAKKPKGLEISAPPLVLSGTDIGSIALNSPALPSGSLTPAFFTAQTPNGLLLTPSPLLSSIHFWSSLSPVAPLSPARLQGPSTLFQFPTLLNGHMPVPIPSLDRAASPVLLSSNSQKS
Procedure, shortened: as §1

[10] = molecular target: T7, FEV (Homo sapiens, UniProt Q99581 1-238); conditions: protein: recombinant; tags: N-terminal GST; dsDNA, one strand shown
T7 sequence: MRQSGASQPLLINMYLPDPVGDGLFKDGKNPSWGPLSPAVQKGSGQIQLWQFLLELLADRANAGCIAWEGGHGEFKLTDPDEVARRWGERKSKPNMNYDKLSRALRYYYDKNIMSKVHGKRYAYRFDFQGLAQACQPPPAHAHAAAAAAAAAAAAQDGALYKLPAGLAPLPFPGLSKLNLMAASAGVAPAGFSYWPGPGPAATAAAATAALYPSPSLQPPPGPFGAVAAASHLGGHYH
Procedure, shortened: as §1

[11] = molecular target: ETV5 (Homo sapiens, UniProt P41161 1-510); conditions: protein: recombinant; tags: N-terminal GST; dsDNA, one strand shown
Chain of ETV5 (P41161 whole entry): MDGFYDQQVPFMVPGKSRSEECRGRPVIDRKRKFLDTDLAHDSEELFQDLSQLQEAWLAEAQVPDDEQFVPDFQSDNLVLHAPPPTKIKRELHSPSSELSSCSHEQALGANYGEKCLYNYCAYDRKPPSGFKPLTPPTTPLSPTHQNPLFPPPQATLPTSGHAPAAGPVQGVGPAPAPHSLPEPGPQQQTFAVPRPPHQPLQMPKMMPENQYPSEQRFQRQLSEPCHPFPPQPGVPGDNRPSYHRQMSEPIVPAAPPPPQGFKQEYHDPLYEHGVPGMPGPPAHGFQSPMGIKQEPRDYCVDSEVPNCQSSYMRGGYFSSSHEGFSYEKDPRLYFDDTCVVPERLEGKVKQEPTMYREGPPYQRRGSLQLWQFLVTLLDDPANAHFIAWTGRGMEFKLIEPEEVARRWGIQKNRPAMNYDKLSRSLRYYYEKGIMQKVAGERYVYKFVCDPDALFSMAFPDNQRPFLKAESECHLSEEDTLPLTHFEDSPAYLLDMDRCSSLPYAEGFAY
Procedure, shortened: as §1

[12] = molecular target: HSF1 (Homo sapiens, UniProt Q00613 1-529); conditions: protein: recombinant; tags: N-terminal GST; chain copies: 3; dsDNA, one strand shown
Chain of HSF1 (Q00613 whole entry): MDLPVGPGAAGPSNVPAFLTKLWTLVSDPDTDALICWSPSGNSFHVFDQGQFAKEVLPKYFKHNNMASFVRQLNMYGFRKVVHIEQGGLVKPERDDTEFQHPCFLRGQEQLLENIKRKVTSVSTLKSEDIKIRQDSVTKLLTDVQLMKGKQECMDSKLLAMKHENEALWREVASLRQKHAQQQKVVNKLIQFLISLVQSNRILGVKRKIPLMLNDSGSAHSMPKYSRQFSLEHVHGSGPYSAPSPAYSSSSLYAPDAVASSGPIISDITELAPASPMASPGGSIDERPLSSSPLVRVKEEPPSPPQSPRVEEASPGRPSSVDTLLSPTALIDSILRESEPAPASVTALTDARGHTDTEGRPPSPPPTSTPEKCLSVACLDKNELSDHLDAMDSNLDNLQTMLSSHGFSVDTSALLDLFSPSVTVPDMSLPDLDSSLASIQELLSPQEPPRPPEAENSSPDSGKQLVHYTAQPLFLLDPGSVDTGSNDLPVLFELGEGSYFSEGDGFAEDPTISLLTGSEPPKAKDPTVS
Procedure, shortened: as §1

[13] = molecular target: T8, SPIC (Homo sapiens, UniProt Q8N5J4 1-248); conditions: protein: recombinant; tags: N-terminal GST; dsDNA, one strand shown
T8 sequence: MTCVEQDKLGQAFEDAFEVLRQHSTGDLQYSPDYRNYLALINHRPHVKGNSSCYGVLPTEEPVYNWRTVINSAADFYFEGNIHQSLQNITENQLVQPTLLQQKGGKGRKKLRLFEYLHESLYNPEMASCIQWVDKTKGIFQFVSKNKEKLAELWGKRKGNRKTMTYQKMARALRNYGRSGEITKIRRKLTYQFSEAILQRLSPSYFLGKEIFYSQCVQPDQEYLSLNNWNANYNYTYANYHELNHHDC
Procedure, shortened: as §1

[14] = molecular target: ELF4 (Homo sapiens, UniProt Q99607 1-663); conditions: protein: recombinant; tags: N-terminal GST; dsDNA, one strand shown
Chain of ELF4 (Q99607 whole entry): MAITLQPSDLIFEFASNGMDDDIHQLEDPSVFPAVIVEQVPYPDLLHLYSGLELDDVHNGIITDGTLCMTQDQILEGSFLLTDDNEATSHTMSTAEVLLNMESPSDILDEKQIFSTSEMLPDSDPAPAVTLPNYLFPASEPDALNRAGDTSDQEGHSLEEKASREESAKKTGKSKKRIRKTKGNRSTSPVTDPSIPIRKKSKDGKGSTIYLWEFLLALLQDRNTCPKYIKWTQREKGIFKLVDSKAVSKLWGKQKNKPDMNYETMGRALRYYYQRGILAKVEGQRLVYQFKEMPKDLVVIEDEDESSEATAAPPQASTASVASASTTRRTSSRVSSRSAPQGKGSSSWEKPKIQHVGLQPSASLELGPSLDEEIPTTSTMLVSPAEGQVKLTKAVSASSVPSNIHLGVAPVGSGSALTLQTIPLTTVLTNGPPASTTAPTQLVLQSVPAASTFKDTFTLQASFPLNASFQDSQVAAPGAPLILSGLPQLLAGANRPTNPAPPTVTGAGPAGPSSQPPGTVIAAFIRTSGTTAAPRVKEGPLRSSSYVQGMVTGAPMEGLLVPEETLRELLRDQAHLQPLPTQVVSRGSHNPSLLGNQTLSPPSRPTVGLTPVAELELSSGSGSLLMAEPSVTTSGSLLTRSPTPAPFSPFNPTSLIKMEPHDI
Procedure, shortened: as §1

[15] = molecular target: T9, ELK4 (Homo sapiens, UniProt P28324-2 1-405); conditions: protein: recombinant; tags: N-terminal GST; dsDNA, one strand shown
T9 sequence: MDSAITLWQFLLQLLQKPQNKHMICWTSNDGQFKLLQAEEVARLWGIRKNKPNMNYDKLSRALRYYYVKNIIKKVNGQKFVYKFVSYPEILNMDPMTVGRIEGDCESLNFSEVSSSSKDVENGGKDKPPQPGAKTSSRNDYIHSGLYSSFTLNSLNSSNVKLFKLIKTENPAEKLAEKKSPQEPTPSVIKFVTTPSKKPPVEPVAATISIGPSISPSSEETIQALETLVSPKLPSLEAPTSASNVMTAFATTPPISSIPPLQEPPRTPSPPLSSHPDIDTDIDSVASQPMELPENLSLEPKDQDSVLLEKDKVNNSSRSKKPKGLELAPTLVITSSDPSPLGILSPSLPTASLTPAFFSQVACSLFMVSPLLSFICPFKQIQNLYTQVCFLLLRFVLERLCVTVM
Procedure, shortened: as §1

[16] = molecular target: T10, ETV2 (Homo sapiens, UniProt O00321 1-342); conditions: protein: recombinant; tags: N-terminal GST; dsDNA, one strand shown
T10 sequence: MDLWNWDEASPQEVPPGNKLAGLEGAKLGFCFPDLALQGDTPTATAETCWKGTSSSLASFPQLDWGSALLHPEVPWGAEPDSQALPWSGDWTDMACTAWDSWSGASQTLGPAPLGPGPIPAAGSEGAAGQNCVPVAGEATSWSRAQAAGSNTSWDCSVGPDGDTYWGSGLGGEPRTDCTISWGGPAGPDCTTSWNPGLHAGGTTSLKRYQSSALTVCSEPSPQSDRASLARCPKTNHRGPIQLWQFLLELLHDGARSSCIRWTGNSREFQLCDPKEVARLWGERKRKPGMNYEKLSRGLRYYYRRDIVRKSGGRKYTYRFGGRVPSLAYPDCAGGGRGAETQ
Procedure, shortened: as §1

[17] = molecular target: T11, ELF3 (Homo sapiens, UniProt P78545 1-371); conditions: protein: recombinant; tags: N-terminal GST; dsDNA, one strand shown
T11 sequence: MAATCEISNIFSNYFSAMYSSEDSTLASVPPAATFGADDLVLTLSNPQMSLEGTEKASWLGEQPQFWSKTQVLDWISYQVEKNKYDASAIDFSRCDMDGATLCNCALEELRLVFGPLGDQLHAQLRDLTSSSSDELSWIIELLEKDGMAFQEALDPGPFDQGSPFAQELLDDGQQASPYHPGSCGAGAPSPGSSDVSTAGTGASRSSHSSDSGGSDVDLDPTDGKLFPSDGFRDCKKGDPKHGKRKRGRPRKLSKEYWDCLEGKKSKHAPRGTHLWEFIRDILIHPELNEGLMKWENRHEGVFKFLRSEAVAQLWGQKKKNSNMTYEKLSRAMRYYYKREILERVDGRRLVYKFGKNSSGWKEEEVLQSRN
Procedure, shortened: as §1

[18] = molecular target: CRX (Homo sapiens, UniProt O43186 1-299); conditions: protein: recombinant; tags: N-terminal GST; dsDNA, one strand shown
Chain of CRX (O43186 whole entry): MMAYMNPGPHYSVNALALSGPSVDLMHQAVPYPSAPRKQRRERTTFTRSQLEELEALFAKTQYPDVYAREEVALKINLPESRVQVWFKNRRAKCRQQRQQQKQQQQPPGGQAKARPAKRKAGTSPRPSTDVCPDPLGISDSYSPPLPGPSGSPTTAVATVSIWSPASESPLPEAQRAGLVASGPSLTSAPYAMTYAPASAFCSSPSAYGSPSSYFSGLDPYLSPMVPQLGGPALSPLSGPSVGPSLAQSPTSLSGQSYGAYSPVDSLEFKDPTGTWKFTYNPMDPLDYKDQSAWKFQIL
Procedure, shortened: as §1

[19] = molecular target: ETV1 (Homo sapiens, UniProt P50549 1-477); conditions: protein: recombinant; tags: N-terminal GST; dsDNA, one strand shown
Chain of ETV1 (P50549 whole entry): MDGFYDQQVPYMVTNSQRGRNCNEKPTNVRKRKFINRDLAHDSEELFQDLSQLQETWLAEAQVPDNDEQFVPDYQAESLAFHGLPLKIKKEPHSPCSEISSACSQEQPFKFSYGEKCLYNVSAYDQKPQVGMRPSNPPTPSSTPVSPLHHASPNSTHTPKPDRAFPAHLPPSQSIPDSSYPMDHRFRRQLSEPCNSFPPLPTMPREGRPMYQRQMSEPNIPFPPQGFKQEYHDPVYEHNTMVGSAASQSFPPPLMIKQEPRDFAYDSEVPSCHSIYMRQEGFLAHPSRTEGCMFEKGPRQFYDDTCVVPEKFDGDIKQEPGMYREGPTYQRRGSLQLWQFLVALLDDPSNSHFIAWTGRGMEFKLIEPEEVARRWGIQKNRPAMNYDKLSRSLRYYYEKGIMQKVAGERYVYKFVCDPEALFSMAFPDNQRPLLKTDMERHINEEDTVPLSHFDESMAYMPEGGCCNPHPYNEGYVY
Procedure, shortened: as §1

TTGTGG was tested, and the binding signal [1] was 1.52 fold enrichment (6-mer frequency, TF over GST control), the binding signal [2] was 1.36 fold enrichment (6-mer frequency, TF over GST control) and the binding signal [3] was 1.41 fold enrichment (6-mer frequency, TF over GST control). For the same sequence, the binding signal [4] was 1.26 fold enrichment (6-mer frequency, TF over GST control), the binding signal [5] was 1.34 fold enrichment (6-mer frequency, TF over GST control) and the binding signal [6] was 1.3 fold enrichment (6-mer frequency, TF over GST control). The binding signal [7] was 1.46 fold enrichment (6-mer frequency, TF over GST control), the binding signal [8] was 1.29 fold enrichment (6-mer frequency, TF over GST control) and the binding signal [9] was 1.43 fold enrichment (6-mer frequency, TF over GST control). For the same sequence, the binding signal [10] was 1.27 fold enrichment (6-mer frequency, TF over GST control), the binding signal [11] was 1.41 fold enrichment (6-mer frequency, TF over GST control) and the binding signal [12] was 1.37 fold enrichment (6-mer frequency, TF over GST control). The binding signal [13] was 1.44 fold enrichment (6-mer frequency, TF over GST control), the binding signal [14] was 1.51 fold enrichment (6-mer frequency, TF over GST control) and the binding signal [15] was 1.35 fold enrichment (6-mer frequency, TF over GST control). The binding signal [16] was 1.29 fold enrichment (6-mer frequency, TF over GST control), the binding signal [17] was 1.34 fold enrichment (6-mer frequency, TF over GST control) and the binding signal [18] was 1.46 fold enrichment (6-mer frequency, TF over GST control). The binding signal [19] was 1.27 fold enrichment (6-mer frequency, TF over GST control).
